Results published in PubChem BioAssay (NCI).
About 83,000 compounds went through this panel and 20% of them were active in at least one assay; those are over-represented in the sample as a whole.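 Single-dose data. Exposure time 48 hours. Values below 10 considered active.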 Calls of active or inactive are those of the source.

Tests used:
Test in all cases: NCI-60 one-dose screen, 48 h (100 = growth as untreated, 0 = no growth, -100 = all killed)
Conditions in all cases: 10 µM unless noted
RPMI-8226 leukemia = system: RPMI-8226 leukemia
OVCAR-8 ovarian = system: OVCAR-8 ovarian
OVCAR-5 ovarian = system: OVCAR-5 ovarian
OVCAR-4 ovarian = system: OVCAR-4 ovarian
SK-OV-3 ovarian = system: SK-OV-3 ovarian
IGROV1 ovarian = system: IGROV1 ovarian
OVCAR-3 ovarian = system: OVCAR-3 ovarian
HS 578T breast = system: HS 578T breast
NCI/ADR-RES ovarian = system: NCI/ADR-RES ovarian
T-47D breast = system: T-47D breast

Measured: growth

O=C(Nc1ccc(F)cc1F)c1cc(Cl)ccc1O
inactive: OVCAR-8 ovarian 10.6% | OVCAR-5 ovarian 15.3% | OVCAR-4 ovarian 16.6% | IGROV1 ovarian 19.3%
active: RPMI-8226 leukemia 1.46% | SK-OV-3 ovarian -11.2% | OVCAR-3 ovarian 7.98% | HS 578T breast 9.26% | NCI/ADR-RES ovarian 7.62% | T-47D breast -12.4%

COc1ccc(-c2nsc3c2NC(=O)CC3c2ccc3c(c2)OCCO3)cc1 (stereo not given)
active: SK-OV-3 ovarian 3.12% | OVCAR-3 ovarian -38.6%
inactive: RPMI-8226 leukemia 31.5% | OVCAR-8 ovarian 35.3% | OVCAR-5 ovarian 37.5% | OVCAR-4 ovarian 36.9% | IGROV1 ovarian 49% | HS 578T breast 28.4% | NCI/ADR-RES ovarian 21% | T-47D breast 50.2%

CC1(C)CC2(C)OC2C2(C1)N=NC(=Nc1ccccc1)O2 (stereo not given)
inactive: OVCAR-8 ovarian 77.8% | OVCAR-5 ovarian 94.3% | OVCAR-4 ovarian 60.9% | SK-OV-3 ovarian 117% | IGROV1 ovarian 89.6% | OVCAR-3 ovarian 10.3% | HS 578T breast 103% | NCI/ADR-RES ovarian 92.7% | T-47D breast 63.9%
active: RPMI-8226 leukemia 4.43%

Brc1ccc(Nc2nc3ccccc3nc2Nc2ccc(Br)cc2)cc1
inactive: OVCAR-4 ovarian 12.7%
active: RPMI-8226 leukemia -12.3% | OVCAR-8 ovarian -31.4% | OVCAR-5 ovarian 6.38% | SK-OV-3 ovarian -16.7% | IGROV1 ovarian 1.3% | OVCAR-3 ovarian -55.4% | HS 578T breast -1.34% | NCI/ADR-RES ovarian 5.04% | T-47D breast -4.85%

NNC(=O)CNC(=O)Nc1n[nH]c(=S)s1
inactive: RPMI-8226 leukemia 93% | OVCAR-8 ovarian 104% | OVCAR-5 ovarian 97.6% | OVCAR-4 ovarian 117% | SK-OV-3 ovarian 99.8% | IGROV1 ovarian 102% | OVCAR-3 ovarian 108% | HS 578T breast 90.9% | NCI/ADR-RES ovarian 104% | T-47D breast 101%

CN(C)CCNc1cc(-c2ccccc2)nc2ccccc12
active: RPMI-8226 leukemia -8.18% | OVCAR-8 ovarian -34.4% | OVCAR-5 ovarian -39.7% | OVCAR-4 ovarian -25% | IGROV1 ovarian -64% | OVCAR-3 ovarian -92.5% | NCI/ADR-RES ovarian -1.85% | T-47D breast -5.18%
inactive: SK-OV-3 ovarian 36.4% | HS 578T breast 11.1%

FC(F)(F)c1cccc(Nc2nc3ccccc3nc2Nc2cccc(C(F)(F)F)c2)c1
active: RPMI-8226 leukemia -30.9% | OVCAR-8 ovarian -24.3% | OVCAR-5 ovarian 4.13% | IGROV1 ovarian -58.2% | OVCAR-3 ovarian -29.7% | HS 578T breast -4.37% | T-47D breast -61.7%
inactive: OVCAR-4 ovarian 11.7% | SK-OV-3 ovarian 32% | NCI/ADR-RES ovarian 77.9%

CCN1C(=O)N(CC)C2C1NN=c1s/c(=C3\C(=O)N(C(C)C)c4ccccc43)c(=O)n12 (stereo not given)
active: RPMI-8226 leukemia 7.53% | OVCAR-3 ovarian 5.56% | NCI/ADR-RES ovarian 7.06%
inactive: OVCAR-8 ovarian 12.6% | OVCAR-5 ovarian 54.2% | OVCAR-4 ovarian 58.1% | SK-OV-3 ovarian 29.7% | IGROV1 ovarian 36.5% | HS 578T breast 36.7% | T-47D breast 68.1%

CCCCCCC(O)(c1ccc(F)cc1)C(CN1CCOCC1)c1ccccc1 (stereo not given)
inactive: RPMI-8226 leukemia 16.9% | OVCAR-8 ovarian 33.5% | OVCAR-5 ovarian 69.8% | OVCAR-4 ovarian 31.7% | SK-OV-3 ovarian 76.7% | IGROV1 ovarian 44% | HS 578T breast 51.6% | NCI/ADR-RES ovarian 17.2% | T-47D breast 14.3%
active: OVCAR-3 ovarian 2.28%

Nc1cccc(Nc2cc(S(=O)(=O)O)c(N)c3c2C(=O)c2ccccc2C3=O)c1
inactive: RPMI-8226 leukemia 110% | OVCAR-8 ovarian 104% | OVCAR-5 ovarian 111% | OVCAR-4 ovarian 107% | SK-OV-3 ovarian 88.6% | IGROV1 ovarian 106% | OVCAR-3 ovarian 103% | HS 578T breast 107% | NCI/ADR-RES ovarian 106% | T-47D breast 93.1%

O=C(Nc1ccc(Cl)cc1F)c1cc(I)ccc1O
inactive: OVCAR-8 ovarian 10.1% | OVCAR-5 ovarian 79.9% | OVCAR-4 ovarian 23.1% | IGROV1 ovarian 27.2% | OVCAR-3 ovarian 10.4% | NCI/ADR-RES ovarian 11.3%
active: RPMI-8226 leukemia 3.96% | SK-OV-3 ovarian -4.98% | HS 578T breast 3.41% | T-47D breast -0.952%

CN1C(=O)N(C)C2(c3ccccc3)OC(=S)NC12c1ccccc1 (stereo not given)
inactive: RPMI-8226 leukemia 109% | OVCAR-8 ovarian 100% | OVCAR-5 ovarian 99.6% | OVCAR-4 ovarian 96.1% | SK-OV-3 ovarian 92% | IGROV1 ovarian 103% | OVCAR-3 ovarian 97.4% | HS 578T breast 108% | NCI/ADR-RES ovarian 108% | T-47D breast 95.4%

COc1ccc(-c2nc(N3CCN(C(=O)C4CCCCC4)CC3)c3c4c(sc3n2)CCCC4)cc1
active: RPMI-8226 leukemia 2.49% | OVCAR-8 ovarian -44.7% | OVCAR-4 ovarian -85.4% | OVCAR-3 ovarian -38.3% | T-47D breast 3.68%
inactive: OVCAR-5 ovarian 35.6% | SK-OV-3 ovarian 81% | IGROV1 ovarian 33.7% | HS 578T breast 12.8% | NCI/ADR-RES ovarian 84.2%

COc1cc(OC)cc(N2C(=O)N(Cc3ccc(C(C)(C)C)cc3)c3ccccc3S2(=O)=O)c1
inactive: RPMI-8226 leukemia 34.6% | OVCAR-8 ovarian 96% | OVCAR-5 ovarian 86.2% | OVCAR-4 ovarian 81.8% | SK-OV-3 ovarian 93.4% | IGROV1 ovarian 86.4% | OVCAR-3 ovarian 92.2% | HS 578T breast 90.9% | NCI/ADR-RES ovarian 73.2% | T-47D breast 81.1%

COc1cc(CNC(=O)c2ccsc2Nc2ccnc(C(F)(F)F)c2)ccc1O
inactive: RPMI-8226 leukemia 91% | OVCAR-8 ovarian 102% | OVCAR-5 ovarian 107% | OVCAR-4 ovarian 105% | SK-OV-3 ovarian 97.3% | IGROV1 ovarian 105% | OVCAR-3 ovarian 105% | HS 578T breast 104% | NCI/ADR-RES ovarian 95.4% | T-47D breast 98.7%

COc1cc(C(C)n2cc(-c3ccccc3)nn2)ccc1OC1CCCCC1 (stereo not given)
inactive: RPMI-8226 leukemia 35% | OVCAR-8 ovarian 55.3% | OVCAR-5 ovarian 92.6% | OVCAR-4 ovarian 55.2% | SK-OV-3 ovarian 73.4% | IGROV1 ovarian 77.2% | OVCAR-3 ovarian 67.6% | HS 578T breast 91.4% | NCI/ADR-RES ovarian 49.3% | T-47D breast 58.8%

COc1ccccc1C(=O)O/N=C(\N)Cc1cccc2ccccc12
inactive: RPMI-8226 leukemia 73.4% | OVCAR-8 ovarian 78.6% | OVCAR-5 ovarian 95.2% | OVCAR-4 ovarian 62.3% | SK-OV-3 ovarian 103% | IGROV1 ovarian 86.7% | HS 578T breast 97% | NCI/ADR-RES ovarian 69.8% | T-47D breast 93.3%
active: OVCAR-3 ovarian 4.24%

O=C(Nc1ccc(I)cc1F)c1cc(F)ccc1O
inactive: OVCAR-5 ovarian 23.6% | OVCAR-4 ovarian 12.4% | IGROV1 ovarian 12.7%
active: RPMI-8226 leukemia -33.8% | OVCAR-8 ovarian 6.16% | SK-OV-3 ovarian -6.45% | OVCAR-3 ovarian 6.68% | HS 578T breast -3.33% | NCI/ADR-RES ovarian 4.19% | T-47D breast -12.4%

CCCCCCc1cc2cc(-c3csc(/C=C/c4ccccc4)n3)c(=O)oc2cc1O
active: RPMI-8226 leukemia -1.82% | OVCAR-3 ovarian 2.25% | HS 578T breast 3.39% | T-47D breast 5.5%
inactive: OVCAR-8 ovarian 20% | OVCAR-5 ovarian 81.7% | OVCAR-4 ovarian 36.8% | SK-OV-3 ovarian 47% | IGROV1 ovarian 37.2% | NCI/ADR-RES ovarian 20.2%

COc1ccc(N2C(=O)CC(c3cc(OC)c(OC)c(OC)c3)C3C2=NC(=O)N3C)cc1 (stereo not given)
inactive: RPMI-8226 leukemia 119% | OVCAR-8 ovarian 102% | OVCAR-5 ovarian 102% | OVCAR-4 ovarian 105% | SK-OV-3 ovarian 108% | IGROV1 ovarian 109% | OVCAR-3 ovarian 108% | HS 578T breast 97.1% | NCI/ADR-RES ovarian 109% | T-47D breast 95.7%

O=C(c1ccccc1)N(C(=S)NCCc1ccc(Cl)cc1)c1ccccc1
inactive: OVCAR-8 ovarian 105% | OVCAR-5 ovarian 91.2% | OVCAR-4 ovarian 96.9% | SK-OV-3 ovarian 114% | IGROV1 ovarian 102% | OVCAR-3 ovarian 98% | HS 578T breast 112% | NCI/ADR-RES ovarian 99% | T-47D breast 59.6%
active: RPMI-8226 leukemia -30.9%

COc1cc2cc3c(=O)n4c(cc5cc(OC)ncc54)c(=O)n3c2cn1
inactive: RPMI-8226 leukemia 98% | OVCAR-8 ovarian 112% | OVCAR-5 ovarian 110% | OVCAR-4 ovarian 114% | SK-OV-3 ovarian 113% | IGROV1 ovarian 95.8% | OVCAR-3 ovarian 109% | HS 578T breast 104% | NCI/ADR-RES ovarian 108% | T-47D breast 95.2%

O=C(NC1CCCCC1)C(c1cccs1)N(CCc1ccccc1)C(=O)c1ccco1 (stereo not given)
inactive: RPMI-8226 leukemia 79.7% | OVCAR-8 ovarian 88.2% | OVCAR-5 ovarian 87.1% | OVCAR-4 ovarian 95.9% | SK-OV-3 ovarian 89.6% | IGROV1 ovarian 97.7% | OVCAR-3 ovarian 96.6% | HS 578T breast 93.8% | NCI/ADR-RES ovarian 94.3% | T-47D breast 85.1%

COc1ccc(S(=O)(=O)N(Cc2ccc3c(n2)C=CC(C)(C)O3)C2CCC2)cc1OC
inactive: OVCAR-5 ovarian 27.2% | HS 578T breast 12.8%
active: RPMI-8226 leukemia -47.2% | OVCAR-8 ovarian 2.69% | OVCAR-4 ovarian -13.8% | SK-OV-3 ovarian -3.43% | IGROV1 ovarian -23.9% | OVCAR-3 ovarian -26.6% | NCI/ADR-RES ovarian 6.95% | T-47D breast 0.329%

CC(C)CCOc1ccc(-c2n[nH]c(C(F)(F)F)c2-c2cncc(C#N)c2)c(O)c1
active: RPMI-8226 leukemia -31.8% | SK-OV-3 ovarian -7.94% | OVCAR-3 ovarian 2.95% | NCI/ADR-RES ovarian 2.45% | T-47D breast 2.83%
inactive: OVCAR-8 ovarian 12.5% | OVCAR-5 ovarian 36.9% | OVCAR-4 ovarian 20.5% | IGROV1 ovarian 46.9% | HS 578T breast 18%

CCn1c(-c2nonc2Nc2ccc(OC)cc2)nc2ccccc21
inactive: RPMI-8226 leukemia 117% | OVCAR-8 ovarian 102% | OVCAR-5 ovarian 107% | OVCAR-4 ovarian 101% | SK-OV-3 ovarian 111% | IGROV1 ovarian 106% | OVCAR-3 ovarian 112% | HS 578T breast 96.7% | NCI/ADR-RES ovarian 96% | T-47D breast 97.3%

COc1cc(-c2c3c(cn2S(=O)(=O)c2ccccc2)-c2nc(N)sc2CC3)cc(OC)c1OC
active: OVCAR-3 ovarian -43.5%
inactive: RPMI-8226 leukemia 25.3% | OVCAR-8 ovarian 32.7% | OVCAR-5 ovarian 43.4% | OVCAR-4 ovarian 56% | SK-OV-3 ovarian 12.6% | IGROV1 ovarian 31.6% | HS 578T breast 23% | NCI/ADR-RES ovarian 14.9% | T-47D breast 44%

COc1ccc(Cn2c(Br)c3c(c2Br)-c2nc(N)sc2CC3)cc1
active: OVCAR-3 ovarian 7.35%
inactive: RPMI-8226 leukemia 27.3% | OVCAR-8 ovarian 41% | OVCAR-5 ovarian 91.4% | OVCAR-4 ovarian 47.8% | SK-OV-3 ovarian 24% | IGROV1 ovarian 34.7% | HS 578T breast 34.1% | NCI/ADR-RES ovarian 18.5% | T-47D breast 50.4%
